Among all 200,000 compounds or so, about 10 (0.005%) were called active. Roughly 8% stayed inconclusive and do not appear here. Only a sample is shown. A number with no mark means an inactive call. Calls follow the shape of the dose curve; as a rule, active = well fitted inhibition curve with a large enough effect; inconclusive = small, poorly fitted or top-dose-only effect, or effect the other way, or another doubt; inactive = no such curve, though single readings can be large or run the other way.
target: Lysosomal alpha-glucosidase (Homo sapiens) (UniProt P10253); assay: qHTS Assay for Inhibitors of Human alpha-Glucosidase as a Potential Chaperone Treatment of Pompe Disease; conditions: purified human GAA, 4-MU-alpha-glucoside fluorescence; series mostly up to 76.9 µM;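 also: plate controls were uninhibited enzyme wells for no effect and no-enzyme background for full effect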
Text: NIH Chemical Genomics Center [NCGC] NIH Molecular Libraries Probe Production centers Network [MLPCN] MLPCN Grant: 1R03MH084841-01 Assay Submitter (PI): Wei Zheng NCGC Assay Overview: Alpha-glucosidase is responsible for hydrolysis of terminal, non-reducing 1,4-linked alpha-D-glucose residues with release of alpha-D-glucose. It is a lysosomal hydrolase that is required for the degradation of a small percentage (1-3%) of cellular glycogen in human. Deficiency of this enzyme results in glycogen-storage disease type II (GSDII), also referred to as Pompe disease, an autosomal recessive disorder. Structurally normal glycogen is accumulated in lysosomes and cytoplasm in affected patients, primarily in muscle tissues. Excessive glycogen storage within lysosomes may interrupt normal functioning of other organelles and leads to cellular injury. In turn, this leads to enlargement and dysfunction of the entire organ involved (eg, cardiomyopathy and muscle weakness). It has reported that the improper folding and trafficking of alpha-glucosidase resulting from the genetic mutations may account for a significant number of Pompe patients. […] We optimized this alpha-glucosidase assay in 1536-well plate format for identifying the novel small molecule inhibitors with the structures other than the sugar analogs in order to develop the new pharmacological chaperones.
NCGC Assay Protocol Summary: This is a fluorogenic enzyme assay with 4-methylumbelliferyl-alpha-D-[…] as the substrate and human alpha-glucosidase as the enzyme preparation. Upon the hydrolysis of this fluorogenic substrate, the resulting product, 1. 4-methyllumbelliferone, can be excited at 365 nm and emits at 440 nm which can be detected by a standard fluorescence plate reader. Data were normalized to the controls for basal activity (without enzyme) and 100% activity (with enzyme). In the AC50 values were determined from concentration-response data modeled with the standard Hill equation. Assay buffer: 50 mM citric acid (titrated with potassium phosphate to pH 5.0), 0.005% Tween-20, pH 5.0. (pH 5.0 is an optimal condition for this enzyme assay) 1536-well assay protocol for the human alpha-glucosidase: (1) Add 2 ul/well of enzyme (4 nM final) (2) Add 23 nL compounds in DMSO solution. The final titration was 0.7 nM to 77 uM. (3) Add 1 ul of substrate (400 uM final) (4) Incubate at room temperature for 20 min. (5) Add 2 ul stop solution (1M NaOH and 1M Glycine mixture, pH 10) (6) Detect the assay plate in a ViewLux plate reader (PerkinElmer) with Ex=365 nm and Em=440nm. Keywords: Alpha-glucosidase, Pompe Disease, pharmacological chaperone, chaperone therapy, high throughput screening, alpha-glucosidase inhibitor, MLSMR, MLSCN, NIH Roadmap, qHTS and NCGC

Compound	activity change, negative = inhibition
COc1ccc(OC)c(NC(=O)CN(Cc2ccc(Cl)cc2)S(C)(=O)=O)c1	inactive
O=C(N/N=C/c1ccccn1)c1cccnc1	-6.66% [at 15.4 µM]
CCOC(=O)c1cnc2c(c(C)nn2CC)c1Cl	inactive
CCc1nc(C)cn1S(=O)(=O)c1cc([N+](=O)[O-])ccc1Cl	inactive
O=[N+]([O-])c1ccc(F)cc1Oc1nc(-c2cccnc2)nc2ccccc12	inactive
COc1ccc(/C=C/C2=CC(C)(C)NC(=S)N2)c(OC)c1	inactive
COc1ccccc1C1CCN(C(=S)Nc2ccc(Br)cc2)CC1	-8.72% [at 15.4 µM]
Cc1ccc(-c2nn(-c3cccc(F)c3)cc2CNCCc2ccncc2)o1	inactive
Brc1ccc2nc(N3CCCC3)sc2c1	inactive
COc1ccc(Cl)cc1N(CC(=O)N1CCCCC1)S(C)(=O)=O	inactive
Cn1nc(C(F)(F)F)cc1-c1ccc(/C=C(\C#N)C(=O)c2cccc(C(F)(F)F)c2)s1	inactive
COc1ccc(C(=O)Nc2ccc(NC(=O)C(C)C)nc2)cc1	inactive
CC1Cc2ccccc2N1C(=O)CSc1nnc(C2CC2)n1C (centres undefined)	inactive
Cc1nnsc1C(=O)NCc1c(F)cccc1Cl	inactive
Cc1cc(Cl)ccc1NNC(=O)c1snnc1C	inactive
COc1cc(C)c(S(=O)(=O)N2CCOCC2)c(C)c1C	inactive
COc1ccccc1/C=C/C=N/NC(=O)CN1CCN(Cc2ccccc2)CC1	inactive
Cc1ccc(NC(=O)CSc2nnc(CNC(=O)c3ccccc3F)o2)cc1	inactive
COc1cccc(NCCC(=O)c2cccc([N+](=O)[O-])c2)c1	inactive
CC(C)N(Cc1ccccc1)C(=O)COC(=O)c1cnccn1	inactive
O=C1Nc2ccc([N+](=O)[O-])cc2C1=Nc1cccc(CO)c1	inactive
COc1cc(/C=C2/C(=O)ON=C2C)ccc1OCc1cccc(F)c1	inactive
CCCCS(=O)c1snnc1C (centres undefined)	inactive

Compound	activity change, negative = inhibition
COc1ccc(-c2nc(N)sc2C2(O)C(=O)Nc3c(Br)cc(F)cc32)cc1OC (centres undefined)	inactive
COc1ccccc1NC(=O)c1cc(Cl)nc2ccccc12	-0.703% [at 15.4 µM]
Cc1c(C(=O)Nc2ccccc2)sc2nc3n(c(=O)c12)CCCCC3	inactive
Cc1noc(C)c1COc1ccc2ccc(=O)oc2c1	inactive
O=C(CO/N=C/c1ccc(OC(F)F)cc1)NCc1ccc(F)cc1	inactive
COCc1cc(=O)[nH]c(-c2ccc(C(F)(F)F)cc2)n1	inactive
CC1CC(C)CN(C(=O)CSc2ccsc2[N+](=O)[O-])C1 (centres undefined)	inactive
O=C(c1ccc(=O)oc1)N1CCC(C(O)(c2ccccc2)c2ccccc2)CC1	inactive
O=C(/C=C/c1ccccc1[N+](=O)[O-])OC1CCCCC1=O (centres undefined)	inactive
CCOc1ccc(C(CC(=O)O)n2cnnn2)cc1OC (centres undefined)	inactive
Cc1cc(=O)[nH]c(S)c1C#N	1.79% [at 15.4 µM]
Cc1c(Cl)cccc1NC(=S)N(Cc1ccccc1)Cc1cccnc1	inactive
C=C(C)CNC(=S)Nc1ccc(S(=O)(=O)Nc2cnc3ccccc3n2)cc1	inactive
N/C(=N\OC(=O)Cc1ccc([N+](=O)[O-])cc1)c1ccccn1	inactive
COc1cccc(OC)c1CN(C)C(=O)c1cnccc1C(F)(F)F	-1.85% [at 15.4 µM]
CCS(=O)(=O)C1=NSC2=NC(=O)/C(=C\c3cc(C)n(-c4cccc(OC)c4)c3C)C(=N)N21	inactive
CC1CC(=O)Nc2ccccc2N1S(=O)(=O)c1cccs1 (centres undefined)	inactive
Cc1nc(N2CCCCC2)sc1C=O	inactive
Cc1cc(C)nc(NC(=O)/C=C/c2ccc(Cl)cc2)n1	inactive
COc1ccc(N2C(=O)C3C(C2=O)C(C(=O)c2ccccc2)N2CCCC32)cc1 (centres undefined)	-6.45% [at 15.4 µM]
Cc1ccc(OC(=O)c2c(C)nn(-c3ccccc3)c2C)cc1	inactive
NS(=O)(=O)c1ccc(NC(=O)COC(=O)CCc2c[nH]c3ccccc23)cc1	inactive
COc1ccc(CN(Cc2ccc(OC)cc2)C(=O)c2cccs2)cc1	inactive

Compound	activity change, negative = inhibition
CCC(=O)N(Cc1cc2ccccc2[nH]c1=O)c1ccc(OC)cc1	inactive
O=C(Nc1cccnc1)c1cccc(S(=O)(=O)N2CCCC2)c1	inactive
CCOC(=O)NNc1cc(C(F)(F)F)ccn1	-7.1% [at 15.4 µM]
CN(C)c1ccc(/C=C/C(=O)c2ccc(O)cc2)cc1[N+](=O)[O-]	inactive
COC(=O)c1noc(C)c1-c1ccnn1C(=O)c1ccc(Cl)cc1	inactive
CN(CCC1CCOCC1)Cc1cn[nH]c1-c1ccc(-c2ccccc2)cc1	inactive
CCOC(=O)C1CCN(c2ncnc3c2c(-c2ccccc2)cn3-c2ccc(C)cc2)CC1	inactive
CCOC(=O)c1sc(NC(=O)CSc2nc(O)c(Cc3ccccc3)c(=O)[nH]2)nc1C	inactive
Cc1cc(=O)oc2c(C(=O)c3ccccc3)c(OCC(N)=O)ccc12	inactive
Cc1cc(C)cc(OCC(=O)O/N=C(\N)Cc2ccc([N+](=O)[O-])cc2)c1	inactive
COC(=O)c1cc(NC(=O)c2ccco2)ccc1N1CCOCC1	inactive
CCc1ccc(NC(=O)N2CCN(c3ccccc3)CC2)cc1	inactive
C=CCN(c1ccccc1C(=O)NCC(=O)OCC)S(=O)(=O)c1ccc(C)cc1	inactive
CNC(=O)COC(=O)c1cc(-c2ccc(OC)cc2)nc2ccccc12	inactive
COCCCNC(=S)NCCNc1nc2cc(C)c(C)cc2cc1C#N	inactive
C/[N+]([O-])=C\c1ccc([N+](=O)[O-])o1	inactive
COc1ccc(O)c(C(=O)c2cnc3c(c2)c(-c2ccc(F)cc2)c(C#N)c(=O)n3C)c1	inactive
CN(C)S(=O)(=O)c1ccc(NC(=O)COC(=O)Cn2[nH]c(=O)c3ccccc3c2=O)cc1	inactive
Cc1ccc(CN(Cc2cccnc2)C(=S)Nc2cc(Cl)ccc2C)cc1	inactive
Cc1ccccc1NCC(=O)N/N=C\c1ccc([N+](=O)[O-])s1	inactive
COc1cccc(NC(=O)C(Sc2nnnn2C)c2ccccc2)c1 (centres undefined)	inactive
Cc1cc(C(=O)N/N=C\C(Br)=C\c2ccccc2)c(C)o1	inactive
COc1ccc(NC(=O)CSc2ncnc3[nH]ncc23)cc1	5.07% [at 15.4 µM]
